Records with an inconclusive call do not appear. Calls of active or inactive are those of the source. The calls were made as follows: active = hit-call score of the fitted dose curve at least 0.9, where 1 is the maximum; inconclusive = response in the unintended direction; inactive = score below 0.9.
Legend:
[1] = target: Adenosine receptor A1 (Bos taurus) (UniProt P28190); test: NVS_GPCR_bAdoR_NonSelective: NovaScreen (NVS) G Protein-Coupled Receptor Assay for bovine Adenosine Receptor (AdoR), Non-selective Binding (AID 2283244)
Method in brief: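 Cell-free binding with membranes from bovine striatum: radioligand displaced by test chemical, read after 1 h by filtration and scintillation. Single-point 25 uM duplicate primary, 50 uM top concentration in follow-up curves, DMSO baseline.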

[2] = target: human Serotonin, 5-Hydroxytryptamine Receptor 2A (5HT2A), HTR2A (gene 3356) (UniProt P28223); test: NVS_GPCR_h5HT2A: NovaScreen (NVS) G Protein-Coupled Receptor Assay for human Serotonin, 5-Hydroxytryptamine Receptor 2A (5HT2A) (AID 2283249)
Method in brief: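 Radioligand displacement on human cortex tissue extract, counted by filtration and scintillation 1.5 h post-dosing. Initial single-concentration screen at 25 uM in duplicate, concentration series in follow-up; DMSO as baseline.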

[3] = system: guinea pig Leukotriene B4 Receptor (LTB4), gene 100379538; test: NVS_GPCR_gLTB4: NovaScreen (NVS) G Protein-Coupled Receptor Assay for guinea pig Leukotriene B4 Receptor (LTB4) (AID 2283247)
Method in brief: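 Membranes from guinea pig spleen incubated 2 h with radioligand and compound; bound counts measured by filtration and scintillation. Screened first at 25 uM in duplicate, then actives titrated to a 50 uM top concentration relative to DMSO.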

[4] = target: guinea pig Leukotriene D4 Receptor (LTD4), CYSLTR1 (gene 100135514) (UniProt Q2NNR5); test: NVS_GPCR_gLTD4: NovaScreen (NVS) G Protein-Coupled Receptor Assay for guinea pig Leukotriene D4 Receptor (LTD4) (AID 2283248)
Method in brief: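 Guinea pig lung membrane preparation; bound radioligand measured by filter scintillation after 1 h, loss of signal versus DMSO marking displacement. Compounds tested at 25 uM in duplicate, hits retested to max 50 uM.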

[5] = target: human Serotonin, 5-Hydroxytryptamine Receptor 5A (5HT5A), HTR5A (gene 3361) (UniProt P47898); test: NVS_GPCR_h5HT5A: NovaScreen (NVS) G Protein-Coupled Receptor Assay for human Serotonin, 5-Hydroxytryptamine Receptor 5A (5HT5A) (AID 2283251)
Method in brief: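 Membranes from HEK293 cells, radioligand binding read by filtration and scintillation after 1 h. Single-concentration duplicate testing at 25 uM, then concentration-response for actives; positive-direction fitting relative to DMSO.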

[6] = target: human Adenosine A1 Receptor (AdoRA1), ADORA1 (gene 134) (UniProt P30542); test: NVS_GPCR_hAdoRA1: NovaScreen (NVS) G Protein-Coupled Receptor Assay for human Adenosine A1 Receptor (AdoRA1) (AID 2283254)
Method in brief: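 Radioligand binding was run on human cortical membranes, cell-free, with filter-based scintillation counting 1 h after dosing. The primary screen was duplicate at 25 uM, followed by concentration series. Signal loss versus DMSO was fitted positive-direction.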

[7] = system: guinea pig Muscarinic, Peripheral (Mperiperal) Receptor, Non-selective Binding, gene 100379235; test: NVS_GPCR_gMPeripheral_NonSelective: NovaScreen (NVS) G Protein-Coupled Receptor Assay for guinea pig Muscarinic, Peripheral (Mperiperal) Receptor, Non-selective Binding (AID 2283250)
Method in brief: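 Screened in duplicate at 25 uM, hits retested in concentration series to 50 uM max, using bladder membrane radioligand displacement from guinea pig. Filtration and scintillation counting 1 h post-dose, fitted relative to DMSO.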

[8] = target: guinea pig Opioid, Kappa 1 Receptor (OpiateK), OPRK1 (gene 100135587) (UniProt P41144); test: NVS_GPCR_gOpiateK: NovaScreen (NVS) G Protein-Coupled Receptor Assay for guinea pig Opioid, Kappa 1 Receptor (OpiateK) (AID 2283252);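 also: radioligand displacement from kappa opioid receptor in guinea pig cerebellar membranes; active means reduced radioligand binding relative to DMSO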
Method in brief: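 Radioligand competition binding using guinea pig cerebellum membrane fraction; 2 h exposure; filter radiodetection. Single concentration 25 uM (duplicate), follow-up concentration-response for actives.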

[9] = target: human Serotonin, 5-Hydroxytryptamine Receptor 6 (5HT6), HTR6 (gene 3362) (UniProt P50406); test: NVS_GPCR_h5HT6: NovaScreen (NVS) G Protein-Coupled Receptor Assay for human Serotonin, 5-Hydroxytryptamine Receptor 6 (5HT6) (AID 2283253)
Method in brief: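 Filter scintillation counting of radioligand displacement from HEK293-expressed 5HT6, 1 hour post-dose, with loss of signal relative to DMSO. Single 25 uM duplicates first, with concentration series for confirmation.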

human Serotonin, 5-Hydroxytryptamine Receptor 2A (5HT2A), HTR2A (gene 3356), sequence (P28223 whole entry, looked up): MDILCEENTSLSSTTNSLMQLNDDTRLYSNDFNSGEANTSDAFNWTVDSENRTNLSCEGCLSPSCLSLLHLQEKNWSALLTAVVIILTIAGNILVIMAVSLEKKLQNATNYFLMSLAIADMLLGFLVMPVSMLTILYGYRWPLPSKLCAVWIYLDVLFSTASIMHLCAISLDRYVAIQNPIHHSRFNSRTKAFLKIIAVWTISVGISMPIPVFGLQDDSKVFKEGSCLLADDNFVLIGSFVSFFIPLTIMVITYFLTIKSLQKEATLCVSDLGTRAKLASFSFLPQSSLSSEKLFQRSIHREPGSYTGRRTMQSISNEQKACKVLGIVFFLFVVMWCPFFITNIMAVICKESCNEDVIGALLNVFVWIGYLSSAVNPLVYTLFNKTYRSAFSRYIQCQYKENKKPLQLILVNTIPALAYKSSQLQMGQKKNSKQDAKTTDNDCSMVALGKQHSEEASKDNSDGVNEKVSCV
human Adenosine A1 Receptor (AdoRA1), ADORA1 (gene 134), sequence (P30542 whole entry, looked up): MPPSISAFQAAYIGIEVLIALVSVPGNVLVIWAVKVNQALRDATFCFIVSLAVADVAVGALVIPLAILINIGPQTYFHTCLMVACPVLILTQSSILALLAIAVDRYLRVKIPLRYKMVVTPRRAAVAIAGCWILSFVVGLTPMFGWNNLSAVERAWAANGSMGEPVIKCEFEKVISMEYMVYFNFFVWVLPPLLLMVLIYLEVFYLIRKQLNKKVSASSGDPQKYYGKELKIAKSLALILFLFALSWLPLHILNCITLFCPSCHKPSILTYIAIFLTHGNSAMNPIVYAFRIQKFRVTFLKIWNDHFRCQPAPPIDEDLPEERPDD
guinea pig Opioid, Kappa 1 Receptor (OpiateK), OPRK1 (gene 100135587), sequence (P41144 whole entry, looked up): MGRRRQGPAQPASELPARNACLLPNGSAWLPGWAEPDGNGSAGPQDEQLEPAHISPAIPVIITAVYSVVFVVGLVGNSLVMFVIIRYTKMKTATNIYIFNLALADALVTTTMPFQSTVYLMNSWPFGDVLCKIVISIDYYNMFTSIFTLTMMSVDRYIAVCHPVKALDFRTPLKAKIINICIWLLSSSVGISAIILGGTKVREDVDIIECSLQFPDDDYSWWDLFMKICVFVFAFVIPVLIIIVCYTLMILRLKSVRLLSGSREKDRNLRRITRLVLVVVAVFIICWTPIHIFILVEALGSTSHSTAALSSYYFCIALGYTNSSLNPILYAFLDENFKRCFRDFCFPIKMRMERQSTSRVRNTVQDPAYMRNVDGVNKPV
Adenosine receptor A1 (Bos taurus), sequence (P28190 whole entry, looked up): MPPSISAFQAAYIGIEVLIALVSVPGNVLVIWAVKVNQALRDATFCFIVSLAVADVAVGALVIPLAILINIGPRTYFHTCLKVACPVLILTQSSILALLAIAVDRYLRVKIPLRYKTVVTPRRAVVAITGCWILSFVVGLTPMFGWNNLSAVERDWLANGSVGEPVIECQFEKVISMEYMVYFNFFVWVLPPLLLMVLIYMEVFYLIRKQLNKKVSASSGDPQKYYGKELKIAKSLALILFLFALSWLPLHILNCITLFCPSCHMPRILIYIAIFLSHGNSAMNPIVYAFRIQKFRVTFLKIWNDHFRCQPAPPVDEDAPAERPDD
human Serotonin, 5-Hydroxytryptamine Receptor 5A (5HT5A), HTR5A (gene 3361), sequence (P47898 whole entry, looked up): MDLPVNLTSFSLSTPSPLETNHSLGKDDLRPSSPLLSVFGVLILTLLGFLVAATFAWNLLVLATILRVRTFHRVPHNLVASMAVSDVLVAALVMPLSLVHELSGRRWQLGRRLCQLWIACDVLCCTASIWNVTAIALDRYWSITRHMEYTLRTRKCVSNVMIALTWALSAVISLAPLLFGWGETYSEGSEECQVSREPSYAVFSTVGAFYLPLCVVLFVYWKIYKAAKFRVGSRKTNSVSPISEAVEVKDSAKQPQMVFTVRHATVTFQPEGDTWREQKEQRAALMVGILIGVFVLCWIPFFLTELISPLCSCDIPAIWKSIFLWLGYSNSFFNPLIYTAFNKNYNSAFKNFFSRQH
human Serotonin, 5-Hydroxytryptamine Receptor 6 (5HT6), HTR6 (gene 3362), sequence (P50406 whole entry, looked up): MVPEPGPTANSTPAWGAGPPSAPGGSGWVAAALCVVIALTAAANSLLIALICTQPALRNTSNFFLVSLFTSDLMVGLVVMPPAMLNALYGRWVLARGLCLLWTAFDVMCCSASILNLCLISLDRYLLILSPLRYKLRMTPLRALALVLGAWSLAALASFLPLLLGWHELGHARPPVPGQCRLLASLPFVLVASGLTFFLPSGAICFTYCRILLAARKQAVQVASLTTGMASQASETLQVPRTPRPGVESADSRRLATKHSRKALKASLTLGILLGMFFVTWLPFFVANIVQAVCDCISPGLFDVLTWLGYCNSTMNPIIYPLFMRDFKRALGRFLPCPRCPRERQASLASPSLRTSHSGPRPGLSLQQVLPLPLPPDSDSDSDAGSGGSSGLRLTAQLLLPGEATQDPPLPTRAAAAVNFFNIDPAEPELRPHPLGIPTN
guinea pig Leukotriene D4 Receptor (LTD4), CYSLTR1 (gene 100135514), sequence (Q2NNR5 whole entry, looked up): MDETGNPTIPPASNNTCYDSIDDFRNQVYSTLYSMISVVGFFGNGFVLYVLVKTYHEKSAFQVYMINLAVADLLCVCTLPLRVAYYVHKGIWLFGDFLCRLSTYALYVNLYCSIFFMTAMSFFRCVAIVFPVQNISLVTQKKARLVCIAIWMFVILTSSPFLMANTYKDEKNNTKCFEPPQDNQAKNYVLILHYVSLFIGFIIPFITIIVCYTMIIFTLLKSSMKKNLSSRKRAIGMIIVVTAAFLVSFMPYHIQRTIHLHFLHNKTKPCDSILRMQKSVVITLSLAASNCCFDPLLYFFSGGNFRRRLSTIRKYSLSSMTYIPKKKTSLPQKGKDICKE

Compound: Cn1c(=O)c2c(ncn2C)n(C)c1=O
- AC50 [1]: 25 µM (active)

Compound: CC/C(=C\C(=N/O)C(N)=O)C(C)[N+](=O)[O-] (configuration not stated)
- outcome [2]: inactive

Compound: O=C(O)CCN(C1(C(=O)NO)CCCC1)S(=O)(=O)c1ccc(Oc2ccc(F)cc2)cc1
- AC50 [3]: 0.951 µM (active)

Compound: O=C(O)c1cccc(Oc2ccccc2)c1
- outcome [3]: inactive

Compound: CCOc1cccc(-n2cc(C(=O)N3CCN(c4cc(C(=O)O)c5ccccc5c4)CC3)nc2-c2ccc(C)cc2)c1
- outcome [1]: inactive
- AC50 [4]: 19.8 µM (active)
- AC50 [5]: 34 µM (active)
- AC50 [6]: 14.3 µM (active)

Compound: COc1ccc(/C=C/S(=O)(=O)NC(=O)c2ccc(C)cc2Cl)cc1
- outcome [3]: inactive

Compound: COCCOc1cc2cc(C(=O)NC3CCN(C(C)C)CC3)n(CC(=O)Nc3ccc(Cl)cn3)c2cn1
- outcome [7]: inactive
- outcome [8]: inactive
- outcome [6]: inactive

Compound: CC1(C)C(=O)N(Br)C(=O)N1Br
- AC50 [2]: 25 µM (active)

Compound: O=C(NS(=O)(=O)/C=C/c1ccccc1)c1ccc(F)cc1Cl
- AC50 [3]: 12.4 µM (active)

Compound: O=C(OC[C@H]1O[C@@H](OC(=O)c2cc(O)c(O)c(OC(=O)c3cc(O)c(O)c(O)c3)c2)[C@H](OC(=O)c2cc(O)c(O)c(OC(=O)c3cc(O)c(O)c(O)c3)c2)[C@@H](OC(=O)c2cc(O)c(O)c(OC(=O)c3cc(O)c(O)c(O)c3)c2)[C@@H]1OC(=O)c1cc(O)c(O)c(OC(=O)c2cc(O)c(O)c(O)c2)c1)c1cc(O)c(O)c(OC(=O)c2cc(O)c(O)c(O)c2)c1
- outcome [3]: inactive

Compound: Cc1c(-c2cccnc2)c2ccccc2n1CCCCC(=O)O
- AC50 [8]: 14.7 µM (active)

Compound: O=P(OC(CCl)CCl)(OC(CCl)CCl)OC(CCl)CCl
- outcome [9]: inactive
